# Assay outcomes as filed in PubChem BioAssay.
# Most compounds without a hit are left out; they make up all but 13% or so of the library.
# HCV inhibitor: HCV inhibition; Huh7.5.1 HCVcc-Cre infection, luciferase reporter, 44 h; Potency, µM (top dose mostly 41.8 µM), for inactives: top-dose activity change, negative = inhibition, usual class: inhibitors; hit rate 3.4% among 340,000; note: potency is the fitted concentration of half-maximal effect
#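 Cells seeded at 1,000/well and cultured 4 h, then compounds added followed by HCVcc-Cre virus (~0.5 moi). After 44 h further culture, luciferase substrate was added, plates held 15 min at room temperature, and luminescence read for 15 sec.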
# HCMV antiviral: human cytomegalovirus inhibition; HFF cells, HCMV-luciferase reporter, 72 h; hits give low values; hit rate 4.5% among 410,000; AID 1259415; activity change, negative = inhibition, % at 57.5 µM; in the data active = activity change below about -60%; inconclusive = no clear call, values can overlap the other calls; inactive = above about -39%
#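 Human foreskin fibroblasts infected with luciferase-reporter HCMV at MOI 1 PFU/cell, compounds at two doses. Luciferase measured 72 h post infection; normalized to buffer-only basal and Salinomycin (10uM) controls.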
# Pf growth 48h: inhibits P. falciparum growth in the first generation, 48 h. P. falciparum luciferase growth in erythrocytes, 48 h. Potency, µM (series often up to 28.7 µM), inactives show at the highest dose activity change, negative = inhibition, hits mostly inhibitors. hit rate 5.9% among 310,000; note: potency is the fitted concentration of half-maximal effect
#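 Luciferase-expressing parasites in RBCs, 2% Hct / 0.1% parasitemia final; RPMI 1640 + 0.5% Albumax; 37 C, 5% CO2, one generation; luminescence read-out, lower signal = inhibition.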
# Pf growth 96h: inhibits malaria parasite growth, 96 h; hit rate 6.9% among 320,000; Potency, µM (titrated, usually from 28.7 µM), for inactives: top-dose activity change, negative = inhibition, usual class: inhibitors; AID 504834; P. falciparum luciferase reporter growth, 96 h; note: potency is the fitted concentration of half-maximal effect
#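 Luminescence readout: decreased luciferase signal marks inhibited growth of reporter-expressing P. falciparum in infected red cells (2% hematocrit, 0.05% parasitemia final), exposed to compound two generations (96 h, 37 C, 5% CO2).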
# * hit, by the source's call; ? = inconclusive; . = no result given; [ ] = dose if it differs, or a comment. Unless noted, calls come from the whole dose curve; as a rule, active = well fitted inhibition curve with a large enough effect; inconclusive = small, poorly fitted or top-dose-only effect, or another doubt; inactive = no such curve, though single readings can be large or run the other way. % is set by controls: 0 for no effect and ±100 for the full control effect.
SMILES,HCV inhibitor,HCMV antiviral,Pf growth 48h,Pf growth 96h
CCCNS(=O)(=O)c1ccc(CCC(=O)NCCc2ccc(OC)c(OC)c2)cc1,-13%,1,-6%,-9%
Cc1ccc(Cl)cc1N1CCN(S(=O)(=O)c2cccc(S(=O)(=O)N3CCCC3)c2)CC1,?,-36,-7%,?
Cc1ccccc1CN1Cc2cnnn2-c2ccccc2C1C#N (centres undefined),?,-99*,.,.
COc1ccc(Cn2cc(S(=O)(=O)c3ccc(Cl)cc3)c(=O)c3cc4c(cc32)OCO4)cc1,.,5,.,.
O=C(CN1C2=NCCCN2c2ccccc21)c1ccc2c(c1)OCO2,11µM*,-28,-19%,?
CCOC(=O)c1c(NC(=O)c2cc(-c3ccc(Cl)s3)nc3ccccc23)sc(C(N)=O)c1C,9%,-25,8%,-4%
c1cc2c(cc1CN1CCN(C3CCCCCC3)CC1)OCO2,8%,-4,-14%,7%
CCc1nnc(NC(=O)CSC(=S)N2CCOCC2)s1,18%,-98*,-21%,-14%
OCCCCNCc1ccc(OCc2ccc(Cl)cc2)cc1,?,-27,?,15µM*
CC1CCN(C(=O)Cn2c3ccc(F)cc3c3nc4n(c(=O)c32)CCCS4)CC1,?,-38,-6%,38%
Cn1c(Cn2c(=O)sc3ccccc32)nnc1SCC(=O)N1CCOCC1,9%,11,7%,-20%
O=C(Cc1ccc(-n2c(=O)c3sccc3n(CC(=O)Nc3ccccc3)c2=O)cc1)NCc1ccco1,0%,-37,-1%,82%
O=C(CN1CCCC1)Nc1nc(-c2ccc3c(c2)CCN3C(=O)c2ccccc2F)cs1,10µM*,.,15µM*,?
COC(=O)C(Cc1ccccc1)NC(=O)CNS(=O)(=O)c1ccc(Br)cc1 (centres undefined),11%,-32,108%,24%
COc1ccc(-n2c(=O)c3c(c4cc(OC)ccc4n3C)n(Cc3cc(C)ccc3C)c2=O)cc1,.,-3,.,.
COc1ccc(CN(CCC(c2ccccc2)C2CCOC(C)(C)C2)C(C)=O)cc1 (centres undefined),-12%,21,13µM*,-1%
C[C@H]1CCC/C=C/[C@@H]2C[C@H](O)C[C@H]2[C@H](O)/C=C/C(=O)O1,0.56µM*,-98*,2.1µM*,2.9µM*
CC1=CC2OC3CC4OC(=O)C=CC=CC(C(C)O)OCC(O)C(C)CC(=O)OCC2(CC1O)C4(C)C31CO1 (centres undefined),.,-97*,.,.
CC(C)(C)c1ccc(C(=O)CCCN2CCC(OC(c3ccccc3)c3ccccc3)CC2)cc1,.,.,9.5µM*,7.6µM*
Cc1ccc(S(=O)(=O)N(Cc2n[nH]c(=S)n2-c2ccccc2)c2ccccc2)cc1,10%,0,2.3µM*,?
N#Cc1cccc(NCC(=O)Nc2cccc(S(=O)(=O)N3CCCCC3)c2)c1,?,-11,13µM*,?
O=C1C(C=NC2CC2)=C(O)c2ccccc21,7%,61,.,13µM*
O=C(c1ccc(OCC2CCCO2)cc1)N1CCN(S(=O)(=O)c2cccc(F)c2)CC1 (centres undefined),-22%,0,12%,-14%
COc1ccc(C(=O)Nc2cccc(/C(C)=N/NC(=O)c3ccc([N+](=O)[O-])c(C)c3)c2)cc1OC,2.8µM*,40,6%,-12%[5.75 µM]
S=C1NCN(Cc2cccnc2)CN1Cc1ccccc1,-12%,13,15%,1%
SMILES,HCV inhibitor,HCMV antiviral,Pf growth 48h,Pf growth 96h
CCOCN(C(=O)CSc1nc2ccccc2[nH]1)c1c(C)cccc1CC,.,-2,.,.
CCC(=O)O[C@@]1(C(=O)SCF)[C@@H](C)C[C@H]2[C@@H]3C[C@@H](F)C4=CC(=O)C=C[C@@]4(C)[C@]3(F)[C@@H](O)C[C@]21C,.,.,5.7µM*,4.1µM*
CCCCN(CCCC)C1=C(C(=O)c2ccccc2)N(C)S(=O)(=O)c2ccccc21,.,-29,.,.
COc1ccc(Cn2c(N)c(C(=O)NCc3ccco3)c3nc4ccccc4nc32)cc1,?,37,?,?
CCN1CCN(C(=O)c2cnn3c(C(F)F)cc(-c4ccc(C)cc4)nc23)CC1,-27%,31,?,7.4µM*
Cn1c(SCC(=O)Nc2cccc(F)c2)nc2c(c1=O)SCC2,?,?,?,2.6µM*
Cc1nc2nc(SCC(=O)N(C)Cc3ccccc3)nn2c(C)c1Cc1ccccc1Cl,.,-9,.,.
COc1ccc(CCn2c(C)cc(C(=O)CN3C(=O)C(=O)N(C4CCCC4)C3=O)c2C)cc1OC,10µM*,-28,9.3µM*,?
COC(=O)C1CCN(CC(=O)NC(=O)NC2CCCCC2)CC1,15%,-98*,0%,32%
O=C(CSc1c2c(nc3ccccc13)CCC2)Nc1ccc(F)cc1,.,-13,.,.
C/C(CCN1CCc2nc(-c3ccccc3)c(-c3ccccc3)cc2C1)=N\OC[C@@H](C)[C@H](OCc1ccccc1)C(C)C,5%[8.37 µM],.,?,9.3µM*
COC(=O)C1=C(C)N(Cc2ccccc2)C(=NCc2ccc(OC)cc2)N[C@H]1c1ccc(Br)cc1,.,.,23%,?
CC12CCC3C(CC=C4CC(O)CCC43C)C1C/C(=C\c1ccccc1F)C2=O (centres undefined),9%,-22,?,5.9µM*
Cc1nn(C)c(Oc2ccccc2)c1CCNC(=O)CCl,-30%,-34,?,10µM*
COc1ccc(-n2c(/C=C/c3ccc(O)c(OC)c3)nc3ccccc3c2=O)cc1,11µM*,-99*,?,2%
CC(C)c1ccc(NC(=O)c2cc(S(=O)(=O)N(C)C3CCCCC3)ccc2F)cc1,.,-27,.,.
CCOc1ccc(-c2cnc3n2CCC3)cc1,?,-36,.,15µM*
COc1cc(NC(=O)C(CC(C)C)NS(=O)(=O)c2ccc3c(c2)CCCC(=O)N3)cc(OC)c1 (centres undefined),.,14,.,.
COc1cccc(-c2nnn(CC(=O)O)n2)c1,16%,29,9%,?
Cc1ccc(C(=O)N/N=C\c2ccncc2)s1,-3%,36,47%,?
COc1ccc(OC)c(NC(=O)c2cc(-c3cc(C)c(C)cc3O)n[nH]2)c1,-11%,?,2.6µM*,1.9µM*
CCc1cccc(NC(=O)C2CCC(CNS(=O)(=O)c3ccc(Br)s3)CC2)c1 (centres undefined),.,9,.,.
CCOC(=O)C1CCN(CC(=O)NC(=O)NC2CCCCC2)CC1,8%,-23,-3%,?
Cc1ccccc1CNC(=O)c1ccc(CN2CC(=O)N3CCCCC3C2=O)cc1 (centres undefined),.,3,.,.
COC(=O)c1cc2sc(Cl)cc2n1Cc1nc(-c2ccccc2F)oc1C,.,12,.,.
COC(=O)C1=C(C)NC(C)=C(C(=O)OCCN2CCN(C(c3ccccc3)c3ccccc3)CC2)C1c1cccc([N+](=O)[O-])c1 (centres undefined),.,-64*,1.7µM*,2.4µM*
O=S1(=O)N(Cc2ccccc2Cl)CCCN1Cc1ccccc1Cl,.,1,.,.
COc1cccc(C(=O)C2CCCN(Cc3cccc(C)n3)C2)c1 (centres undefined),-11%,?,2.9µM*,?
